Experimental findings from PubChem BioAssay (NCI) are described below.

SMILES strings stand for the structures. The panel holds about 83,000 compounds, 20% with a hit somewhere; the sample as a whole holds those more often.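 Cells were grown in 96-well plates and exposed to the test compound at a single concentration for 48 hours; results are reported as percent growth, with values below 10 considered active.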 A number with no mark means an inactive call. Activity calls are given as the source filed them.

Test systems include NCI-H23 lung; NCI-H226 lung; NCI-H322M lung; HOP-62 NSCLC; NCI-H460 lung; HOP-92 NSCLC; NCI-H522 lung; A549/ATCC NSCLC; 786-0 renal; COLO 205 colon.
Common to all, as to assay: NCI-60 one-dose screen, 48 h (100 = growth as untreated, 0 = no growth, -100 = all killed)
Holding throughout (conditions): 10 µM unless noted

As to `CCCC[C@@H](C=O)NC(=O)[C@H](CC(C)C)NC(=O)[C@H](CC(C)C)NC(=O)OCc1ccccc1`, the growth is -17.1% (active) in the test with NCI-H23 lung; -54.1% (active) in the test on NCI-H226 lung; 15.1% in the test on NCI-H322M lung; 11.8% with HOP-62 NSCLC; 0.451% (active) in the test with NCI-H460 lung; -35.2% (active) in the test with HOP-92 NSCLC. Further, the growth in the test on NCI-H522 lung is -0.189% (active); in the test with A549/ATCC NSCLC, 71.3%; in the test on 786-0 renal, -10% (active); in the test with COLO 205 colon it was -3.03% (active).

Regarding `Cc1cc(NN=C(c2ccc(O)cc2)c2ccc(O)cc2)c([N+](=O)[O-])cc1[N+](=O)[O-]`, the growth in the test on NCI-H23 lung was 31.9%; in the test on NCI-H226 lung it was 99.2%; in the test on NCI-H322M lung, 59.1%; in the test on HOP-62 NSCLC it was 54.2%; in the test on NCI-H460 lung, 27.3%; with HOP-92 NSCLC, 40%. Also, the growth in the test on NCI-H522 lung was 15.4%; in the test on A549/ATCC NSCLC, 11.8%; in the test on 786-0 renal, -5.42% (active); in the test with COLO 205 colon, 98.6%.

Consider `NC(=O)CC1C=CCC1` (stereo not given), for which the growth in the test with NCI-H23 lung is 94.5%; with NCI-H226 lung, 99.4%; in the test on NCI-H322M lung, 108%; in the test on HOP-62 NSCLC it was 103%; in the test on NCI-H460 lung, 101%; in the test on HOP-92 NSCLC, 106%. For the same molecule, the growth is 97.9% with NCI-H522 lung, 80.1% in the test on A549/ATCC NSCLC, 96.5% in the test on 786-0 renal and 114% in the test on COLO 205 colon.

In the case of `CC1=CC[C@@H]2C(C)(C)[C@@H](O)CC[C@@]2(C)[C@@H]1COc1ccc2ccc(=O)oc2c1`, the growth was 74.7% with NCI-H23 lung; 38.2% with NCI-H226 lung; 91.1% in the test with NCI-H322M lung; 67.2% in the test on HOP-62 NSCLC; 88.6% with NCI-H460 lung; 51.3% with HOP-92 NSCLC. For the same molecule, the growth with NCI-H522 lung was 25.9%; in the test on A549/ATCC NSCLC it was 43%; in the test with 786-0 renal, 92.9%; in the test with COLO 205 colon, 55.3%.

Take `O=C(NCc1ccc(Cn2c(=O)sn(-c3ccccc3)c2=O)cc1)OCc1ccc2c(Br)cc(Br)c(O)c2n1`: the growth was -47.2% (active) in the test with NCI-H23 lung; -25.8% (active) with NCI-H226 lung; 43.1% in the test with NCI-H322M lung; -48.4% (active) in the test with HOP-62 NSCLC; -21% (active) with NCI-H460 lung; -58.7% (active) in the test on HOP-92 NSCLC. The growth in the test with NCI-H522 lung was -47.1% (active); in the test on A549/ATCC NSCLC, -52.3% (active); in the test on 786-0 renal it was -78.7% (active); in the test with COLO 205 colon, -75.6% (active).

For `CCN(CC)CCCNCc1cc(-c2ccccc2)nc2ccccc12`, the growth in the test with NCI-H23 lung was 36%; with NCI-H226 lung, 86.5%; in the test on NCI-H322M lung, 102%; with HOP-62 NSCLC, 44.2%; with NCI-H460 lung, 105%; in the test on HOP-92 NSCLC, 49.5%. For the same molecule, the growth is 74.7% in the test with NCI-H522 lung, 87.9% in the test on A549/ATCC NSCLC, 76.1% in the test with 786-0 renal and 117% with COLO 205 colon.

With `CN(C)C(=S)Sc1ccc([N+](=O)[O-])cc1[N+](=O)[O-]`, the growth was 44.4% with NCI-H23 lung; 49.6% with NCI-H226 lung; 101% in the test with NCI-H322M lung; 71.1% with HOP-62 NSCLC; -41.6% (active) in the test on NCI-H460 lung; 0.304% (active) in the test with HOP-92 NSCLC. In addition, the growth in the test with NCI-H522 lung is -92.1% (active); with A549/ATCC NSCLC it was 43.6%; with 786-0 renal, 63.8%; in the test on COLO 205 colon, -22.7% (active).

Turning to `O=C(NCCCCCCCNC(=O)OCc1ccc2c(Cl)cc(Cl)c(O)c2n1)OCc1ccc2c(Cl)cc(Cl)c(O)c2n1`, the growth with NCI-H23 lung is -52.3% (active); in the test with NCI-H226 lung, -50.3% (active); in the test with NCI-H322M lung, 31%; in the test on HOP-62 NSCLC it was -56.8% (active); in the test on NCI-H460 lung, -31.3% (active); in the test on HOP-92 NSCLC it was -75% (active). Besides, the growth in the test on NCI-H522 lung was -55.6% (active); with A549/ATCC NSCLC, -68.7% (active); in the test with 786-0 renal, -62.7% (active); with COLO 205 colon, -75.9% (active).

As for `COc1ccc(C(=O)CSc2nccc(Nc3ccc(C(=O)O)cc3)n2)cc1`, the growth in the test on NCI-H23 lung was 99.2%; in the test on NCI-H226 lung it was 92.8%; in the test with NCI-H322M lung, 106%; in the test with HOP-62 NSCLC, 99.7%; with NCI-H460 lung, 103%; in the test with HOP-92 NSCLC it was 97.4%. Moreover, the growth in the test with NCI-H522 lung is 92.9%; with A549/ATCC NSCLC, 99.7%; in the test with 786-0 renal it was 103%; in the test with COLO 205 colon it was 107%.

In the case of `O=C(NNc1ccc(-c2ccccc2)nn1)c1ccc(F)cc1`, the growth in the test on NCI-H23 lung is 104%; with NCI-H226 lung it was 98.7%; in the test with NCI-H322M lung, 94.3%; with HOP-62 NSCLC, 106%; with NCI-H460 lung it was 99.1%; in the test on HOP-92 NSCLC, 91.5%. Further, the growth is 95.2% with NCI-H522 lung, 98.4% in the test with A549/ATCC NSCLC, 78% in the test on 786-0 renal and 112% in the test with COLO 205 colon.

For the molecule `CN(C)Cc1ccc[nH]1`, the growth in the test on NCI-H23 lung was 93.2%; with NCI-H226 lung it was 93.3%; in the test with NCI-H322M lung it was 130%; in the test with HOP-62 NSCLC it was 117%; in the test on NCI-H460 lung, 103%; in the test on HOP-92 NSCLC, 103%. Further, the growth in the test on NCI-H522 lung is 67.6%; in the test with A549/ATCC NSCLC, 99.4%; with 786-0 renal, 107%; in the test on COLO 205 colon it was 101%.

For `O=[N+]([O-])c1cc([N+](=O)[O-])c(C(F)(F)F)cc1NN=C(c1ccc(O)cc1)c1ccc(O)cc1`, the growth in the test on NCI-H23 lung is -15.7% (active); in the test with NCI-H226 lung, 78.6%; in the test with NCI-H322M lung it was 113%; in the test with HOP-62 NSCLC it was -55.4% (active); with NCI-H460 lung it was -37.8% (active); in the test with HOP-92 NSCLC, 108%. In addition, the growth is -61.5% (active) with NCI-H522 lung, -60.4% (active) in the test on A549/ATCC NSCLC, -27.5% (active) with 786-0 renal and -11% (active) with COLO 205 colon.

Take `COc1ccc(/C=C/C(=C/c2c(O)[nH]c3cc(Br)ccc23)N=O)cc1`: the growth in the test with NCI-H23 lung is 111%; in the test with NCI-H226 lung, 103%; in the test on NCI-H322M lung, 113%; in the test on HOP-62 NSCLC it was 111%; in the test with NCI-H460 lung it was 108%; in the test on HOP-92 NSCLC, 116%. Moreover, the growth was 105% in the test on NCI-H522 lung, 104% in the test on A549/ATCC NSCLC, 112% in the test with 786-0 renal and 126% with COLO 205 colon.

For the molecule `O=C1NC(=O)c2cc([N+](=O)[O-])cc3cccc1c23`, the growth in the test with NCI-H23 lung is 97.6%; with NCI-H226 lung, 106%; with NCI-H322M lung, 89%; in the test with HOP-62 NSCLC, 121%; in the test on NCI-H460 lung, 98.5%; with HOP-92 NSCLC, 80.2%. The growth is 77.5% in the test with NCI-H522 lung, 89.7% in the test on A549/ATCC NSCLC, 98.6% in the test with 786-0 renal and 105% in the test on COLO 205 colon.

Regarding `CCOC(=O)c1nn(C2CCCCO2)c2ccc(NC(=O)Cn3nnc4ccccc43)cc12` (stereo not given), the growth in the test on NCI-H23 lung is 102%; in the test on NCI-H226 lung it was 109%; with NCI-H322M lung, 96.9%; in the test on HOP-62 NSCLC, 98.8%; in the test on NCI-H460 lung, 100%; in the test with HOP-92 NSCLC, 111%. Besides, the growth in the test on NCI-H522 lung is 102%; in the test on A549/ATCC NSCLC, 102%; in the test on 786-0 renal, 90.9%; in the test with COLO 205 colon, 120%.

Regarding `CC1=C/C(=C(\c2cc(C)c(O)c(C(=O)O)c2)c2c(Cl)cccc2Cl)C=C(C(=O)O)C1=O`, the growth in the test with NCI-H23 lung was 98.8%; in the test with NCI-H226 lung, 96.7%; in the test on NCI-H322M lung, 97.7%; with HOP-62 NSCLC, 97%; in the test on NCI-H460 lung, 104%; with HOP-92 NSCLC it was 92.9%. In addition, the growth was 97.8% in the test on NCI-H522 lung, 100% with A549/ATCC NSCLC, 102% with 786-0 renal and 110% in the test on COLO 205 colon.

Consider `O=C(Nc1cc(F)cc2cccnc12)c1cnc(N2CCNCC2)cn1`, for which the growth in the test on NCI-H23 lung was 83.4%; in the test with NCI-H226 lung, 100%; with NCI-H322M lung, 69.3%; in the test with HOP-62 NSCLC it was 85.2%; in the test with NCI-H460 lung, 80.6%; in the test on HOP-92 NSCLC, 49.1%. Also, the growth with NCI-H522 lung is 54.5%; with A549/ATCC NSCLC it was 88.1%; in the test with 786-0 renal, 89.1%; in the test with COLO 205 colon it was 13.9%.

With `Cn1cc(-c2nnc(-c3ccccc3)s2)c2cc(Br)cnc21`, the growth was 85% with NCI-H23 lung; 64% with NCI-H226 lung; 88.2% with NCI-H322M lung; 74.3% in the test on HOP-62 NSCLC; 95.4% with NCI-H460 lung; 42.3% in the test with HOP-92 NSCLC. In addition, the growth in the test on NCI-H522 lung was 89.5%; in the test on A549/ATCC NSCLC, 83.1%; in the test with 786-0 renal, 99.6%; in the test on COLO 205 colon, 104%.

On to `COc1ccc2c(c1)C(C)Cc1c(ncnc1-n1cnc3ccccc31)N2C` (stereo not given), for which the growth with NCI-H23 lung is 32.3%; in the test with NCI-H226 lung it was 41.5%; in the test on NCI-H322M lung it was 54.9%; with HOP-62 NSCLC, 24.1%; in the test with NCI-H460 lung, 11.8%; in the test on HOP-92 NSCLC, 45.1%. Moreover, the growth in the test with NCI-H522 lung is -18.9% (active); in the test on A549/ATCC NSCLC, 21.4%; in the test on 786-0 renal, 29%; in the test with COLO 205 colon it was -28.7% (active).
